From the supplement of paper PMC8728848 come the findings set out here.

Many of the other results were omitted from the sample, so the strongest signals are more common in it than they were.

Holding throughout (assay): glycan array binding signal (z-score within array); higher = stronger binding
Holding throughout (conditions): glycan notation: IUPAC condensed, linker removed

Experiment [1] has as its target Neu5Ac(a2-6)Gal(b1-4)GlcNAc(b1-2)Man. The method in brief:
(§1)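 Glycan array data came from 3228 arrays in the Consortium for Functional Glycomics database, and only arrays with an available protein sequence were kept. Glycan names were put into IUPAC-condensed notation, and columns mapping to the same glycan were averaged. The binding signal is a within-array Z-score, averaged across arrays of one protein sequence run at different concentrations or buffers and across linkers. A negative Z-score can be read as non-binding.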

Experiment [2] concerns the target Neu5Ac(a2-6)Gal(b1-4)GlcNAc(b1-2)[Neu5Ac(a2-6)Gal(b1-4)GlcNAc(b1-6)]Man(a1-6)[Neu5Ac(a2-6)Gal(b1-4)GlcNAc(b1-2)Man(a1-3)][GlcNAc(b1-4)]Man(b1-4)GlcNAc(b1-4)GlcNAc. The method in brief: as §1
Experiment [3] addresses Neu5Ac(a2-6)Gal(b1-4)GlcNAc(b1-3)Gal(b1-4)GlcNAc(b1-6)[Gal(b1-3)]GalNAc. The method in brief: as §1
In experiment [4] the target is Neu5Ac(a2-6)Gal(b1-4)GlcNAc(b1-3)GalNAc. The method, boiled down: as §1
The target of experiment [5] is Neu5Ac(a2-6)Gal(b1-4)GlcNAc(b1-3)[Neu5Ac(a2-6)Gal(b1-4)GlcNAc(b1-6)]GalNAc. The method, boiled down: as §1
Experiment [6] concerns the target Neu5Ac(a2-6)Gal(b1-4)GlcNAc(b1-6)[Gal(b1-3)]GalNAc. The method in brief: as §1
For experiment [7], the target named is Neu5Ac(a2-6)Gal(b1-4)GlcNAc6S. The method in brief: as §1
The target of experiment [8] is Neu5Ac(a2-6)GalNAc(b1-4)GlcNAc. The method, boiled down: as §1
For experiment [9], the target named is Neu5Ac(a2-6)GlcNAc(b1-4)GlcNAc. The method, boiled down:
as §1

For experiment [10], the target named is Neu5Ac(a2-8)Neu5Ac(a2-3)Gal(b1-3)GalNAc(b1-4)[Neu5Ac(a2-8)Neu5Ac(a2-3)]Gal(b1-4)Glc. The method, boiled down: as §1
Experiment [11] deals with Neu5Ac(a2-8)Neu5Ac(a2-3)Gal(b1-4)GlcNAc. The method in brief: as §1
Experiment [12] deals with Neu5Ac(a2-8)Neu5Ac(a2-8)Neu5Ac(a2-3)[GalNAc(b1-4)]Gal(b1-4)Glc. The method, boiled down:
as §1

B1: ArathEULS3 TAP (Arabidopsis thaliana) (protein)
chain: IDENLYFQGGSMDEKTTGWRGGHVVEGLAGELEQLRARLEHHPQGQREPGGGGSLEITSLYKKAGFMEHHHQHHRHHQRDDGEDDRQSFGVPPPHVDAPPQPHGLYQSQPHFDPYAPTPQAPAPYRSETQFEPHAPPPYRSEPYFETPAPPPSFGHVSHVGHQSPNESYPPEHHRYGGYQQPSNSLLESHGDHSGVTHVAHHSSNQPQSSSGVYHKPDENRLPDNLAGLAGRATVKVYSKAEPNYNLTIRDGKVILAPADPSDEAQHWYKDEKYSTKVKDADGHPCFALVNKATGEAMKHSVGATHPVHLIRYVPDKLDESVLWTESKDFGDGYRTIRMVNNTRLNVDAYHGDSKSGGVRDGTTIVLWDWNKGDNQLWKIFPF
B1: the “glycan array binding signal (z-score)” value in experiment [1] is 0.021; in experiment [2], -0.647; in experiment [3], -0.634; in experiment [4], 0.12; in [5], 0.364; in experiment [6], 0.429. The “glycan array binding signal (z-score)” value is -0.553 in [7]; 0.004 in [8]; 1.18 in [9]; 2.9 in experiment [10]; -0.433 in [11]; -0.112 in experiment [12].
